Test results taken from ChEMBL document CHEMBL4513216, “Probing the Open Global Health Chemical Diversity Library for Multistage-Active Starting Points for Next-Generation Antimalarials” (ACS Infect Dis, 2020).
The whole screen tested about 68,000 compounds, of which about 2,700 (4%) showed an effect of 50% or more. Shown is part of a subset that was picked to be rich in strong results.

tested on: Plasmodium berghei; experiment: Screen against P. berghei liver stage (PbLuc), transformed with Luciferase, at 2uM; assay type: functional, HepG2; conditions: tested at 2 uM

| SMILES | INHIBITION [%] |
| --- | --- |
| COCC1CCN(S(=O)(=O)c2ccc(C(=O)NCC(F)F)cc2)C1 (centres undefined) | 15.44 |
| CCN(C(=O)CCn1cccn1)C1CC1 | 72.05 |
| CCOC(C)C(=O)NCCNS(C)(=O)=O (centres undefined) | 8.41 |
| O=C(C1CCCN(CCc2ccc3c(c2)CCO3)C1)N1CCCC1 (centres undefined) | -0.62 |
| Cc1ccc(CN2CCN(c3ncccc3C(N)=O)CC2CCO)cc1 (centres undefined) | 3.92 |
| COCCNC1(c2ccc(Cl)cc2)CCOCC1 | 60.9 |
| Cc1cnn(C2CCCN(C(=O)c3ccc(N4CCCC4)nn3)C2)c1 (centres undefined) | -104.9 |
| COc1cccc(C(=O)Nc2ccc(OCCC(N)=O)cc2)c1OC | -20.19 |
| CCc1n[nH]c(C2CN(Cc3nnc(C4CCC4)o3)CCO2)n1 (centres undefined) | -45.21 |
| CCCC1(CO)CCCN(C(=O)CNC(N)=O)C1 (centres undefined) | 3.49 |
| N#CCCN(CC1CCOC1)Cn1ccc(-c2cccs2)n1 (centres undefined) | -42.48 |
| Nc1cc2c(nn1)CCN(C(=O)CCCC1CCCCC1)C2 | -33.92 |
| Cn1c(N2CCOCC2)nc2cc(C(=O)N3CCC(O)(CO)C3)ccc21 (centres undefined) | -2.63 |
| CCN1CCN(CC(O)c2ccc(Br)cc2)CC1 (centres undefined) | 63.46 |
| O=C(NCC1Cn2nnc(-c3ccsc3)c2CO1)c1ccc[nH]1 (centres undefined) | 34.16 |
| COc1cccc(CN(C)Cc2ccc(C#N)cc2)c1OC | 10.52 |
| COCCC1(C(=O)O)CCCN(Cc2cc3c(cc2C)OCO3)C1 (centres undefined) | -48.91 |
| CC(C)c1noc(C(C)N2CCN(Cc3cccs3)CC2)n1 (centres undefined) | 41.76 |
| O=C(c1ccc(F)c(F)c1)N1CCC(Cn2cc(CO)nn2)CC1 | 20.91 |
| O=C(c1ccc(F)cc1)N1CCN2C[C@H](OCc3ccccn3)C[C@H]2C1 | 15.58 |
| Cc1ccnc(N2Cc3cnn(Cc4ccc(F)cc4)c3C2)n1 | -38.09 |
| Cc1nnc([C@H]2C[C@H]3OCC[C@H]3N(S(=O)(=O)C3CC3)C2)o1 | 50.32 |
| COCCN1CCC(CNC(=O)C2(c3cc(C)cc(C)c3)CC2)CC1 | 39.72 |
| Fc1ccccc1Cn1c(C2CCNCC2)cc2cccnc21 | -23.54 |
| CC(=O)N1CCCN(C(C(=O)O)c2cccc(C)c2C)CC1 (centres undefined) | -17.37 |
| Cc1ncc(CN2CCC(O)(c3ccccc3F)CC2)cn1 | 4.19 |
| Cc1ccc(CN2Cc3cnn(C)c3C(COCC3CC3)C2)o1 (centres undefined) | 47.63 |

| SMILES | INHIBITION [%] |
| --- | --- |
| CCOC(=O)C(C)Nc1ccc(CCN2CCOCC2)cc1 (centres undefined) | -48.91 |
| CN1CCCC(CCC(=O)N2CCc3c(nc(CC4CC4)[nH]c3=O)C2)C1 (centres undefined) | 10.1 |
| CSCCNC(=O)c1coc(COc2ccc(F)cc2)n1 | 1.88 |
| Cc1noc(C)c1CN1CCC2(CC1)NC(=O)CC2c1ccncc1 (centres undefined) | -12.36 |
| CC(=O)N1CCN(CCNc2ncc(Br)cc2C)CC1 | 12.43 |
| Cc1ccc(C(=O)N2CCC3(CCC(=O)N(CC(C)O)C3)CC2)c(O)c1 (centres undefined) | -0.85 |
| Cc1nn(-c2ccccc2)cc1C(=O)N1CCCN2CCCC2C1 (centres undefined) | 20.11 |
| CN1CCO[C@@H]2CN(C(=O)Cc3cccs3)CC[C@@H]2C1 | 52.96 |
| Cc1nn(CCC#N)c(C)c1CCC(=O)N(C)C | -57.94 |
| CCc1cc(NC(=O)C(c2cccc(F)c2)N2CCOCC2)[nH]n1 (centres undefined) | 35.36 |
| Cc1cc(C(=O)O)c2c(Br)cccc2n1 | -34.12 |
| Cc1nc2n(n1)CC(NCc1cnn(-c3ccccc3)n1)CC2 (centres undefined) | 24.88 |
| COc1ccccc1C1(CNc2cc(C(=O)N(C)C)ccn2)CC1 | 33.78 |
| COCC(=O)N1CC[C@]2(O)CCN(C(=O)CCc3ccsc3)C[C@@H]2C1 | -11.68 |
| CC(C)N(C)S(=O)(=O)c1ccc2c(c1)CCN(C(=O)c1cscn1)C2 | -68.29 |
| CCc1noc(CN(CC)C(=O)CC2C(=O)NCCN2CC(C)(C)C)n1 (centres undefined) | 43.6 |
| COCCC(=O)N1CCc2cc(Cl)cc(Cl)c2C1 | -10.6 |
| O=C(O)c1nnn(Cc2cccc(C(F)(F)F)c2)c1-c1cccnc1 | 39.9 |
| CCc1nc(CN2CCCN(C(=O)C3CCOC3)CC2)cs1 (centres undefined) | 56.03 |
| COc1cc(CN(C)C(=O)NCCC(=O)NC2CCCC2)ccc1SC | 49.88 |
| CC(C(=O)N1CCCC1)N1CCC(c2nccn2CC2CCC2)CC1 (centres undefined) | -19.54 |
| COCCc1noc(CNC(=O)C2CC(=O)N(C(C)(C)C)C2)n1 (centres undefined) | -28.97 |
| CN1CCC(c2n[nH]c(=O)n2-c2cccc(Cl)c2)CC1 | -8.16 |
| COc1cc(N2C[C@@H](C)[C@](O)(C3CC3)C2)nc(N)n1 | 56.12 |
| CCc1c(C)nn(CC(=O)NC(C)c2n[nH]c(C)n2)c1C (centres undefined) | 40.15 |
| CN1C[C@H](O)C[C@H]1c1nc(-c2ccc3c(c2)OCO3)no1 | 45.22 |
| O=C(CCc1nc(C2CC2)no1)c1ccccc1 | 53.65 |
